# Only a selection was taken, and hits are over-represented in it overall.
# MRP-1 activ = MRP-1 activation | H69AR cells + doxorubicin, viability rescue, CellTiter-Glo | viability increase, % at 10 µM | hit rate 0.61% among 140,000 | AID 799;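 active = viability gain under doxorubicin at or above a set limit, the compound median plus 3 SD, cut at about 4.7% in these data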;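 also: MRP-1 overexpressing cells given doxorubicin 25 µM after compound pretreatment; 18-22 h compound pretreatment then 72 h with doxorubicin before readout; 0% = doxorubicin-only wells and 100% = vehicle-treated cells without doxorubicin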
# MRP reversal = MRP-mediated drug resistance reversal. AID 602. hit rate 0.04% among 85,000. differential viability (reversal), % at 10 µM. H69AR cells + 2 uM doxorubicin, CellTiter-Glo, 72 h;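 active = viability drop by adding the cancer drug above about 55%, with treated viability meeting a 40% cutoff, limit read from the data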;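 also: viability without doxorubicin minus viability with 2 µM doxorubicin for each compound; larger differential means the compound sensitizes cells more to doxorubicin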
# * marks the source's active call; other numbers are inactive results; x = not tested or not shown.
SMILES,MRP-1 activ,MRP reversal
O=C(N/N=C/c1ccccn1)c1cc(-c2cccc3ccccc23)n[nH]1,0,x
CCOc1ccc(C2c3c(oc4ccccc4c3=O)C(=O)N2c2ccc(C)cn2)cc1OC (stereo not drawn),-3,-6
O=C(CC1SC(=O)N(Cc2ccccc2)C1=O)Nc1nccs1 (stereo not drawn),12*,x
Cc1cc(C)nc(N/N=C/c2cccc3ccccc23)n1,5.7*,x
CCOC(=O)c1c(-c2ccc(C)cc2)csc1NC1=NS(=O)(=O)c2ccccc21,-2,x
Cc1noc(/C=C/N(C)C)c1S(=O)(=O)N1CCCC(C(=O)NCc2ccc(Cl)cc2)C1 (stereo not drawn),4.9*,11
N=C(N)SCc1nc2ccccn2c1Br,7.9*,x
COc1cc(/C=N/NC(=O)C23CC4CC(CC(C4)C2)C3)cc(Br)c1O,14*,x
COc1ccc(OCc2nc3ccc(S(=O)(=O)Nc4ccccc4Cl)cc3[nH]2)cc1,6.0*,x
CCOC(=O)c1sc(-c2ccccc2)cc1NC(=O)Nc1ccc([N+](=O)[O-])cc1,-3,x
N#CC1=C(N)N(c2ccc(Br)cc2)C2=C(C(=O)CCC2)C1c1cccnc1 (stereo not drawn),-5,59*
O=C(CN1C(=O)NC2(CCc3ccccc32)C1=O)Nc1cc(C(F)(F)F)ccc1N1CCOCC1 (stereo not drawn),x,13
CCOc1cc(C(=O)Nc2ccccc2F)cc(Br)c1OCC,0,x
CC(CCc1ccccc1)NC(=O)COc1ccc(S(=O)(=O)N2CCOCC2)cc1[N+](=O)[O-] (stereo not drawn),-4,x
CN(Cc1ccccc1)c1oc(COc2ccccc2F)nc1C#N,7.4*,3
COc1ccc(Cc2nnc(NC(=O)c3c(-c4ccccc4)noc3C)s2)cc1,3,-48
CC1=C(C(=O)OCCNC(=O)c2ccccc2O)C(c2ccccc2[N+](=O)[O-])C(C(=O)OCC2CCCO2)=C(C)N1 (stereo not drawn),-2,x
CC1=NNC(=O)C(CC(=O)Nc2ccc(Cl)c(Cl)c2)C1 (stereo not drawn),1,x
CCOc1ccc(C2NC(=O)C(C#N)=C(S)N2c2ccc(C)cc2)cc1OC (stereo not drawn),-1,14
Cc1ccsc1/C=N/n1c(COc2ccccc2)n[nH]c1=S,0,x
CN(C)S(=O)(=O)c1cccc(NC(=O)c2ccc(N3CCOCC3)c([N+](=O)[O-])c2)c1,0,x
Cc1cc(C)nc(N/N=C/c2ccccc2)n1,1,x
Cc1ccc(C=Nc2ccc(N(C)C)cc2)o1,-2,65*
COC(=O)c1ccc(NC(=O)C(=O)N2CCN(C(=S)Nc3ccc(OC)cc3)CC2)cc1,0,x
COc1cc(/C=N/NC(=O)CN2CCCCC2)ccc1OCc1ccc(Br)cc1,-4,x
SMILES,MRP-1 activ,MRP reversal
COc1ccc(N2C(S)=C(C#N)C(=O)NC2c2ccco2)cc1 (stereo not drawn),16*,x
N#CCSc1n[nH]c2nc3c(c(=O)n12)C1(CCCC1)Cc1ccccc1-3,5.0*,16
Cc1nnc(NC(=O)c2ccccc2Br)s1,6.0*,-5
CCN(CCCNC(=O)C1CCC(=O)N1C(C)C)c1cccc(C)c1 (stereo not drawn),-2,1
Cc1noc(/C=C/N(C)C)c1S(=O)(=O)N1CCCC(C(=O)NCc2ccc(F)cc2)C1 (stereo not drawn),12*,8
CCN(CC)S(=O)(=O)c1cccc(C(=O)N[C@H](C(=O)OCC(N)=O)C(C)C)c1,0,2
CCC(=O)Nc1ccc(C(=O)N/N=C/c2cccnc2)cc1,-1,x
Cc1occc1C(=O)NNC(=O)Nc1ccc(Cl)c(Cl)c1,4.9*,x
O=C(c1ccc(COc2ccc(Br)cc2)o1)N1N=C(C(F)F)CC1(O)C(F)F (stereo not drawn),5.5*,x
O=C1CC(N2CCC(c3nc4ccccc4o3)CC2)C(=O)N1c1ccc(Cl)cc1 (stereo not drawn),x,-1
COc1ccc(Cl)cc1NC(=O)C(C)Sc1nncn1C (stereo not drawn),-3,11
CCOC(=O)c1cc(C#N)c(Oc2ccccc2OC)nc1-c1ccccc1,-3,x
CCCC(=O)NC(Nc1cccc(C(F)(F)F)c1)C(Cl)(Cl)Cl (stereo not drawn),0,x
O=C(Nc1nnc(SCc2ccc(Cl)cc2)s1)C1CCCO1 (stereo not drawn),-1,1
CCOCC(=O)Nc1nnc(COc2ccc(Cl)cc2)s1,4,x
CC(C)(C)c1ccc(-c2nc(-c3ccncc3)no2)cc1,6.2*,9
O=C(Nc1ncc(Cc2cccc(Cl)c2)s1)c1ccc([N+](=O)[O-])cc1,0,x
CCOC(=O)c1nnc(-c2ccccc2)nc1Oc1ccccc1Cl,5.2*,x
COc1ccc(Cc2nc3ccccc3n2CC(=O)N/N=C/c2ccc(C)cc2O)cc1OC,3,x
CCOC(=O)Cc1csc(NC(=O)c2c(-c3c(F)cccc3Cl)noc2C)n1,-4,-11
COc1cc(OC)cc(-c2nc3ccccc3c(=O)n2OC(=O)c2ccc(C)c(C)c2)c1,-3,x
Cc1noc(C)c1C1(O)CCCCCCCCCCC1,-1,x
COc1ccc(S(=O)(=O)Cc2ccc(C(=O)N3CCN(C4CCCCC4)CC3)o2)cc1,-3,4
CN(CCOc1ccc(-c2ccn(S(=O)(=O)c3cccc4ccccc34)n2)cc1)c1ccccn1,4,x

# Assay outcomes (PubChem BioAssay)
